Results filed as inconclusive are left out. The source made the active and inactive calls. Calls follow the shape of the dose curve; as a rule, active = well fitted curve in the direction sought with a large enough effect; inconclusive = small, poorly fitted or top-dose-only effect, or another doubt; inactive = no such curve, though single readings can be large; an effect the other way counts as inactive or inconclusive.
Legend:
[1] = qHTS of pediatric cancer cell lines to identify multiple opportunities for drug repurposing: Primary screen for Rh18 cells (AID 1347102); also: nearly all actives have a fitted effect of over 65% in size; also: potency is read from the fitted curve at half-maximal effect
Outline: (§1)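 Cells (500-1,000/well) in growth media were settled 5 h at 37 degrees C, then given compounds for 48 h. Viability was read as CellTiter-Glo luminescence. Primary runs used MIPE at 11 points (0.78 nM-46 µM) and NPC at 8 points (0.59 nM-46 µM); follow-ups used 11 points.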

[2] = qHTS of pediatric cancer cell lines to identify multiple opportunities for drug repurposing: Primary screen for control Hh wild type fibroblast cells (AID 1347106); also: nearly all actives have a fitted effect of over 55% in size; also: potency is read from the fitted curve at half-maximal effect
Outline: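 Viability after 48 h compound treatment at 37C, 500-1,000 cells/well, read as ATP luminescence with CellTiter-Glo. Primary screens used 11-point (MIPE, 0.78 nM-46 µM) or 8-point (NPC, 0.59 nM-46 µM) final concentrations; follow-up screens used 11-point dilutions.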

[3] = qHTS of pediatric cancer cell lines to identify multiple opportunities for drug repurposing: Primary screen for Rh30 cells (AID 1347107); also: nearly all actives have a fitted effect of over 75% in size; also: potency is read from the fitted curve at half-maximal effect
Outline: as §1

[4] = qHTS of pediatric cancer cell lines to identify multiple opportunities for drug repurposing: Primary screen for RD cells (AID 1347104); also: nearly all actives have a fitted effect of over 55% in size; also: potency is read from the fitted curve at half-maximal effect
Outline: (§2)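 Following a 5-hour attachment period, cells at 500-1,000/well received compounds and were cultured for 48 hours. CellTiter-Glo was added and luminescence read to estimate viable, metabolically active cells.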

[5] = qHTS of pediatric cancer cell lines to identify multiple opportunities for drug repurposing: Primary screen for MG 63 (6-TG R) cells (AID 1347105); also: nearly all actives have a fitted effect of over 50% in size; also: potency is read from the fitted curve at half-maximal effect
Outline: as §2

[6] = qHTS of pediatric cancer cell lines to identify multiple opportunities for drug repurposing: Primary screen for Rh41 cells (AID 1347108); also: nearly all actives have a fitted effect of over 70% in size; also: potency is read from the fitted curve at half-maximal effect
Outline: as §2

[7] = qHTS of pediatric cancer cell lines to identify multiple opportunities for drug repurposing: Primary screen for OHS-50 cells (AID 1347103); also: potency is read from the fitted curve at half-maximal effect; nearly all actives have a fitted effect of over 40% in size
Outline: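 Cells (500-1,000/well) rested 5 h, then received compounds for 48 h; metabolically active cells were measured by CellTiter-Glo luminescence. Final concentrations spanned up to 46 µM (MIPE, 11-point) or 0.59 nM-46 µM (NPC, 8-point) in primary screens, 11-point in follow-ups.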

[8] = qHTS of pediatric cancer cell lines to identify multiple opportunities for drug repurposing: Confirmatory screen for NB1643 cells (AID 1347109); also: nearly all actives have a fitted effect of over 45% in size
Outline: as §1

[9] = qHTS of pediatric cancer cell lines to identify multiple opportunities for drug repurposing: Confirmatory screen for A673 cells (AID 1347110);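 also: cells exposed to compound for 48 h before the viability read; nearly all actives have a fitted effect of over 65% in size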; also: potency is read from the fitted curve at half-maximal effect
Outline: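 Viability was read as ATP luminescence (CellTiter-Glo) after 48 h of compound exposure at 37 C in A673 cells seeded at 500-1,000/well. Titrations reached 46 uM final, with 11 points in the confirmatory screen. Concentration-response curves were fitted directly.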

Measured: Potency

CC(=O)O[C@@]12CO[C@H]1C[C@H](O)[C@@]1(C)C(=O)[C@H](O)C3=C(C)[C@@H](O)C[C@@](O)([C@@H](OC(=O)c4ccccc4)[C@@H]21)C3(C)C
inactive: [1] | [2] | [3]

Oc1ccc2c3c1O[C@H]1[C@@H](O)C=C[C@H]4[C@@H](C2)NCC[C@@]341
inactive: [1] | [4] | [5] | [2] | [3] | [6]

CCCCCCCCCCCCCCCC[N+](C)(C)C
active: [7] 3.89 µM | [4] 13.3 µM | [5] 21.1 µM

CCN(CC)C(=O)c1ccc(C2=CC3(CCNCC3)Oc3cccc(O)c32)cc1
inactive: [1] | [5] | [2] | [3] | [6]

CC(C)(C)c1cc(C=C(C#N)C#N)cc(Br)c1O
inactive: [1] | [2] | [3] | [6]

O=C(NCC1CCOCC1)c1cnc(Nc2ccc(Cl)cc2Cl)nc1C(F)(F)F
active: [5] 29.6 µM
inactive: [1] | [2] | [3]

O=C1C(I)=CC(=C(c2cc(I)c(O)c(I)c2)c2ccccc2C(=O)O)C=C1I
inactive: [1] | [4] | [5] | [2] | [3] | [8]
active: [9] 3.69 µM

CC(=Cc1csc(C)n1)[C@@H]1C[C@H]2O[C@@H]2CCC[C@H](C)[C@@H](O)[C@@H](C)C(=O)C(C)(C)[C@@H](O)CC(=O)O1
inactive: [1] | [2] | [3]
active: [9] 0.0185 µM

C[C@]12CC[C@H](O)CC1=CC[C@H]1[C@H]3CCC(=O)[C@@]3(C)CC[C@@H]12
inactive: [1] | [4] | [2]

CCC(=O)OC1CCC2C3CCC4=CC(=O)CC[C@@]4(C)C3CC[C@]12C (some centres undefined)
inactive: [1] | [4] | [5] | [2] | [3] | [6] | [8] | [9]

O=c1cccc2n1CC1CNC[C@H]2C1
active: [1] 3.32 µM | [4] 18.7 µM | [6] 11.8 µM

O=C(O)c1cc(Oc2ccc(C(F)(F)F)cc2Cl)ccc1[N+](=O)[O-]
inactive: [1] | [4] | [5] | [2] | [3] | [6]

CC(C)(O)C(=O)Nc1ccc([N+](=O)[O-])c(C(F)(F)F)c1
inactive: [1]
active: [4] 29.6 µM

C[C@]12COC(=O)C[C@@H]1CC[C@@H]1[C@H]2CC[C@@]2(C)[C@H]1CC[C@]2(C)O
inactive: [1] | [4] | [5] | [2] | [3] | [6]

CN[C@@H]1Cc2cccc3[nH]c(=O)n(c23)C1
inactive: [1] | [4] | [5] | [2] | [3]

O=S(=O)(c1ccc(Cl)cc1)c1ccc(Cl)cc1
inactive: [1] | [4] | [5] | [2] | [3] | [6]

Cc1c(N)nc([C@H](CC(N)=O)NC[C@@H](N)C(N)=O)nc1C(=O)N[C@H](C(=O)N[C@@H](C)[C@H](O)[C@@H](C)C(=O)N[C@@H](C(=O)NCCc1nc(-c2nc(C(=O)NCCC[S+](C)C)cs2)cs1)[C@@H](C)O)C(O[C@H]1O[C@H](CO)[C@H](O)[C@@H](O)[C@@H]1O[C@H]1O[C@H](CO)[C@@H](O)[C@H](OC(N)=O)[C@H]1O)c1cnc[nH]1 (some centres undefined)
active: [7] 1.72 µM | [5] 0.59 µM | [9] 9.27 µM
inactive: [1] | [3] | [6]

CCOP(=O)(NC(C)C)Oc1ccc(SC)c(C)c1 (centres undefined)
inactive: [1] | [4] | [5] | [2] | [3] | [6]

CC(C)N[C@@H]1CCn2c(=O)[nH]c3cccc(c32)[C@@H]1O
active: [1] 4.69 µM | [4] 3.72 µM | [2] 11.8 µM | [3] 1.48 µM
inactive: [5] | [8]

C=C[C@@H]1CN2CCC1C[C@H]2[C@H](O)c1ccnc2ccccc12 (some centres undefined)
active: [1] 23.5 µM | [4] 37.2 µM
inactive: [5] | [2]

COc1ccc(CC2NCCc3cc(OC)c(OC)cc32)cc1OC (centres undefined)
inactive: [4] | [5] | [2] | [3] | [6]

COc1nn(CSP(=S)(OC)OC)c(=O)s1
inactive: [2]

CCOCCOC(C)=O
inactive: [4] | [5] | [2] | [3] | [6]

CC(=O)N(C)c1cccc(-c2ccnc3c(C(=O)c4cccs4)cnn23)c1
inactive: [4] | [5] | [2] | [3] | [6]

COc1ccc(C(=O)c2c(C)n(CCN3CCOCC3)c3cc(I)ccc23)cc1
inactive: [2] | [3]
active: [7] 19.3 µM | [4] 18.7 µM | [6] 18.7 µM | [9] 26.1 µM

From PubChem BioAssay (NCATS)
